One may read the inhibition as the change of the read-out against control, counted positive when it falls.

Values joined by “and” are separate entries in the source; they are usually repeats but may differ in a detail not shown here. Equal values may be shown once. Among all 290,000 compounds or so, about 3,000 (1%) were called active. This is one part of a sample in which actives are shown more often than they occur. Values without a mark were called inactive. Cut-off read from the data, not from the text of the source: active = inhibition mostly above about 36% (no sharp cut-off); inactive = mostly below about 34%.

From PubChem BioAssay AID1578 (Sanford-Burnham Center for Chemical Genomics, 2009) come the findings set out here.

This assay is described as follows: NOD1 signaling inhibitors, primary screen, cell-based, luminescence, uHTS (AID 1578).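 Note: HEK-293T reporter cells stimulated with the NOD1 agonist gamma-tri-DAP.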 The following applies: NOD1-driven NF-kB luciferase reporter cells, at 4 µM, active compounds read high. Background: In a reporter assay the amount or activity of a reporter protein is the signal.
With `CCOC(=O)c1[nH]ncc1CN1CCN(Cc2ccccc2)C(CCO)C1` (stereo not given), the inhibition was -20.2%.
For `O=C(NC1CCCC1)c1ncn[nH]1`, the inhibition is -17.9%.
As to `COc1ccc2nc(N/C(N)=N/C(=S)Nc3ccccc3)nc(C)c2c1`, the inhibition was 29.9%.
The same measure for `CCCCNC(=S)N/N=C1\C(=O)c2cccc3cccc1c23`: -56.3%; for `CC(=O)c1c(CC(=O)O)[nH]n(-c2nc3ccccc3s2)c1=O`: 79.8% (active); for `CCN(CC)CCNC(=O)c1cn(CC)c2ccc(S(=O)(=O)N(C)C)cc2c1=O`: -4.5%.
The same measure for `C[n+]1c2n(c3ccccc31)N=C(c1ccccc1)CS2`: 5% and 22.1%; for `N#C/C(=C(/O)c1ccccc1F)c1nc2cc(C(F)(F)F)ccc2s1`: -28.9%; for `Cc1cc(C(=O)NC2CC(C)(C)Cc3c2cnn3-c2ccccc2C)c(C)o1` (stereo not given): -10.6%.
Turning to `COc1ccc(N2CCN(C(=O)NC(=O)c3ccc(Cl)cc3)CC2)cc1`, the inhibition is -13.4%.
Turning to `Cc1nn(CC(=O)c2ccc(Cl)s2)c(C)c1[N+](=O)[O-]`, the inhibition is -20.3%.
The value for `O=C(Cn1cncn1)NCc1ccc(Cl)cc1` was 66.1% (active).
The value for `CC(NC(=O)NC(=O)c1ccc(Cl)cc1Cl)C1CC1` (stereo not given) was -53%.
The value for `Cc1ccccc1Cn1cc(C)c(=O)[nH]c1=O` was -20.8%.
On to `COc1ccc(CC(=O)Nc2ccc(OC)nc2)cc1`, for which the inhibition was -29.9%.
In the case of `COc1ccc2cnn(-c3ccc(OC(F)(F)F)cc3)c(=O)c2c1OC`, the inhibition is -0.3%.
The value for `Cc1ccc2c(c1)C1CN(C)CCC1N2C(=S)Nc1ccc(Cl)cc1Cl` (stereo not given) was 13%; that for `COc1ccc(-c2nsc3c(N4CCCCC4C)ncnc23)cc1` (stereo not given) was 77.6% (active); that for `O=C(C1=NN[C@@H]2C(=O)N(c3cccc(F)c3)C(=O)[C@H]12)c1ccc2ccccc2n1` was -47%.
Take `Cc1ccc(S(=O)(=O)/N=C(\CN2CCCCC2)N2CCOCC2)cc1`: the inhibition is 10.8%.
With `CN(Cc1ccccc1F)c1ncnc2sccc12`, the inhibition is -28.7%.
As to `COc1ccc(Nc2cc(NCCCO)c([N+](=O)[O-])c3nonc23)cc1`, the inhibition is 4.8%.
The value for `Cc1ccc(C)c(OCC(O)CNC2CCCC2)c1` (stereo not given) was -40.4%.
The same measure for `O=C(O)c1ccc(-c2cccc([N+](=O)[O-])c2)o1`: 9.4%; for `Oc1[nH]c2ccccc2c1C=Nc1ccc2c(c1)OCO2`: 14.2%.
The same measure for `N#Cc1cc(-c2ccccc2)oc1/N=C/c1ccccc1O`: 49.6% (active).
With `CC(=O)n1cc([C@@H]2C=C(C(=O)NCc3ccccc3)O[C@H](OCc3ccc(CO)cc3)C2)c2ccccc21`, the inhibition is -7.1%.
The value for `Cc1c(CCC(=O)NCCCCCC(=O)O)c(=O)oc2cc3occ(-c4ccccc4)c3cc12` was 34.3% (active).
The value for `O=C(COC(=O)c1ccc(Br)cc1)NCc1ccc(F)cc1` was -22.6%.
The value for `Cc1ccc(O)c(Nc2c3ccccc3nc3ccccc23)c1` was 12.5%.
`CN1CCN(C(=S)Nc2ccc(Oc3ccccc3)cc2)CC1`: the inhibition is 6.6%.
The same measure for `Cc1cc(C)c2sc(N(CCN(C)C)C(=O)c3ccc4ccccc4c3)nc2c1`: -10.4%; for `CCOC(=O)C1CCCN(CCC(=O)Nc2cccc(C)c2)C1` (stereo not given): -37.8%; for `O=C(Nc1ccc(OCC(F)(F)C(F)F)c(C(F)(F)F)c1)c1ccccc1O`: 77.1% (active).
The value for `C=CCn1c(=O)c2c3c(sc2n2c(Nc4ccc(C(=O)OCC)cc4)nnc12)CCCC3` was -30.7%; that for `Cc1cccc(-n2cc(-c3ccccc3)c3c(N4CCOCC4)ncnc32)c1` was 56.2% (active).
Turning to `O=C(O)CSCC(=O)N1CCc2c([nH]c3ccccc23)C1C(F)(F)F` (stereo not given), the inhibition is -8.5%.
The same measure for `COc1ccc(-c2cc(C(F)(F)F)nc(S(=O)(=O)CCCC(=O)Nc3cc(C)on3)n2)cc1OC`: 32.1%.
The same measure for `Cc1cc(C(=O)N/N=C/c2ccc([N+](=O)[O-])o2)c(C)o1`: 1.4%; for `Cc1ccc2[nH]c(C)c(/C=C/c3cc[n+](C)cc3)c2c1`: 5.6%.
Take `COc1ccc(OC(C)C(=O)N2CCCc3ccccc32)cc1` (stereo not given): the inhibition was -45.6%.
For `CSC(=Nc1ccc(Cl)cc1)N[n+]1ccccc1`, the inhibition is -6.8%.
The value for `Cc1cc(C)n(-c2ccc(C(=O)Nc3sccc3C(N)=O)cc2)n1` was -77.9%.
The same measure for `Cc1c(C)c2ccc(OCC(=O)NC(Cc3ccc(Cl)cc3)C(=O)O)cc2oc1=O` (stereo not given): -25%; for `CCC(C)NC(=O)Cn1cc2c(n1)CCC(C)C2` (stereo not given): 7.9%; for `Fc1ccc2nc(Nc3nc4c(F)cc(F)cc4s3)sc2c1`: 2.7%.
The value for `CNC(=O)c1c(NC(=O)c2cccc(C)c2)sc2c1CCC2` was 109% (active); that for `O=C(CN1CCN(c2ccc(F)cc2)CC1)Nc1cc(C(F)(F)F)ccc1Cl` was -11.8%; that for `CC1(C)C(=O)CC[C@]2(C)C3C(=O)C=C4[C@H]5C[C@@](C)(C(=O)O)CC[C@]5(C)CC[C@]4(C)[C@]3(C)CC[C@@H]12` (stereo not given in full) was -7.3%.
Consider `CCOC(=O)N1CCC(NC(=O)c2ccc3c(c2)N=C(CC)c2ccccc2S3)CC1`, for which the inhibition was 20.2%.
The value for `COc1cccc(OCC(O)CN2CCN(c3ccccc3)CC2)c1` (stereo not given) was 2.2% and -2.1%; that for `COc1cccc(NC(=O)C2CC(=O)N(C)C(=Nc3cccc(F)c3)S2)c1` (stereo not given) was 13.8%; that for `Nc1cc(N)nc(SCC(=O)Nc2ccccc2)n1` was 17.4%.
The same measure for `Cn1c(Oc2ccc(Cl)cc2)c(C=O)c2ccccc21`: 22.8%; for `Cc1cc(C(=O)O)sc1C`: -16.5%.
The value for `COc1ccc(NC(=O)Cn2c3ccc(OC)cc3c3nc4n(c(=O)c32)CCS4)cc1` was -15.9%; that for `CC1(C)CC(N2CCCC2)=CC(=[N+]2CCCC2)C1` was 27.8%.
Regarding `CSCCC(NC(=O)c1ccccc1)C(=O)Nc1ccc(C)cc1` (stereo not given), the inhibition was 1.6%.
The same measure for `CCCC(=O)NCCc1nc2ccccc2n1CCC`: -14.2%; for `COc1ccc(/C=C/C(=O)c2ccncc2)c2ccccc12`: 6.3%.
